# Reference: article PMC11062922 (Nature Chemical Biology, 2023)
# Like-named read-outs stand apart in the source and are kept apart here.
# Assays:
# MAP2K1 = conditions: read-out: apparent Kd, n = 1
# MAP3K5 = conditions: read-out: apparent Kd, n = 1
substance,measurement,setting,value
Lestaurtinib,potency estimated from few doses,"MAP2K1; compound concentrations:100 nM and 1000 nM (sheet 'Lestaurtinib' of Supplementary Table 1),run:Lestaurtinib_02577_R3,Plate:MR016",1.75 µM
same,potency estimated from few doses,"MAP2K1; compound concentrations:100 nM and 1000 nM (sheet 'Lestaurtinib' of Supplementary Table 1),run:Lestaurtinib_02584_R2,Plate:MR017",1.72 µM
same,potency estimated from few doses,"MAP2K1; compound concentrations:100 nM and 1000 nM (sheet 'Lestaurtinib' of Supplementary Table 1),run:Lestaurtinib_02584_R3,Plate:MR017",1.99 µM
same,potency estimated from few doses,"MAP2K1; compound concentrations:100 nM and 1000 nM (sheet 'Lestaurtinib' of Supplementary Table 1),run:Lestaurtinib_02601_R1,Plate:MR018",0.876 µM
same,potency estimated from few doses,"MAP2K1; compound concentrations:100 nM and 1000 nM (sheet 'Lestaurtinib' of Supplementary Table 1),run:Lestaurtinib_02606_R1,Plate:MR019",0.884 µM
same,potency estimated from few doses,"MAP2K1; compound concentrations:100 nM and 1000 nM (sheet 'Lestaurtinib' of Supplementary Table 1),run:Lestaurtinib_02724_R1,Plate:MR021",1.6 µM
same,potency estimated from few doses,"MAP2K1; compound concentrations:100 nM and 1000 nM (sheet 'Lestaurtinib' of Supplementary Table 1),run:Lestaurtinib_02724_R2,Plate:MR021",2.07 µM
same,potency estimated from few doses,"MAP2K1; compound concentrations:100 nM and 1000 nM (sheet 'Lestaurtinib' of Supplementary Table 1),run:Lestaurtinib_02724_R3,Plate:MR021",1.61 µM
same,potency estimated from few doses,"MAP2K1; compound concentrations:100 nM and 1000 nM (sheet 'Lestaurtinib' of Supplementary Table 1),run:Lestaurtinib_02741_R1,Plate:MR023",2.06 µM
same,potency estimated from few doses,"MAP2K1; compound concentrations:100 nM and 1000 nM (sheet 'Lestaurtinib' of Supplementary Table 1),run:Lestaurtinib_02741_R3,Plate:MR023",1.32 µM
same,potency estimated from few doses,"MAP2K1; compound concentrations:100 nM and 1000 nM (sheet 'Lestaurtinib' of Supplementary Table 1),run:Lestaurtinib_02748_R1,Plate:MR024",1.44 µM
same,potency estimated from few doses,"MAP2K1; compound concentrations:100 nM and 1000 nM (sheet 'Lestaurtinib' of Supplementary Table 1),run:Lestaurtinib_02748_R3,Plate:MR024",1.4 µM
same,potency estimated from few doses,"MAP2K1; compound concentrations:100 nM and 1000 nM (sheet 'Lestaurtinib' of Supplementary Table 1),run:Lestaurtinib_02752_R2,Plate:MR025",1.51 µM
same,potency estimated from few doses,"MAP2K1; compound concentrations:100 nM and 1000 nM (sheet 'Lestaurtinib' of Supplementary Table 1),run:Lestaurtinib_02765_R2,Plate:MR026",1.62 µM
same,potency estimated from few doses,"MAP2K1; compound concentrations:100 nM and 1000 nM (sheet 'Lestaurtinib' of Supplementary Table 1),run:Lestaurtinib_02765_R3,Plate:MR026",1.67 µM
same,potency estimated from few doses,"MAP2K1; compound concentrations:100 nM and 1000 nM (sheet 'Lestaurtinib' of Supplementary Table 1),run:Lestaurtinib_02766_R1,Plate:MR027",0.964 µM
same,potency estimated from few doses,"MAP2K1; compound concentrations:100 nM and 1000 nM (sheet 'Lestaurtinib' of Supplementary Table 1),run:Lestaurtinib_02766_R3,Plate:MR027",1.54 µM
same,potency estimated from few doses,"MAP2K1; compound concentrations:100 nM and 1000 nM (sheet 'Lestaurtinib' of Supplementary Table 1),run:Lestaurtinib_02768_R3,Plate:MR028",2.21 µM
same,potency estimated from few doses,"MAP2K1; compound concentrations:100 nM and 1000 nM (sheet 'Lestaurtinib' of Supplementary Table 1),run:Lestaurtinib_02795_R2,Plate:MR022",0.771 µM
same,potency estimated from few doses,"MAP2K1; compound concentrations:100 nM and 1000 nM (sheet 'Lestaurtinib' of Supplementary Table 1),run:Lestaurtinib_02802_R1,Plate:MR029",1.9 µM
same,potency estimated from few doses,"MAP2K1; compound concentrations:100 nM and 1000 nM (sheet 'Lestaurtinib' of Supplementary Table 1),run:Lestaurtinib_02896_R1,Plate:MR030",0.803 µM
same,potency estimated from few doses,"MAP2K1; compound concentrations:100 nM and 1000 nM (sheet 'Lestaurtinib' of Supplementary Table 1),run:Lestaurtinib_03172_R3,Plate:MR031",0.823 µM
same,potency estimated from few doses,"MAP2K1; compound concentrations:100 nM and 1000 nM (sheet 'Lestaurtinib' of Supplementary Table 1),run:Lestaurtinib_03252_R1,Plate:MR032",1.54 µM
same,potency estimated from few doses,"MAP2K1; compound concentrations:100 nM and 1000 nM (sheet 'Lestaurtinib' of Supplementary Table 1),run:Lestaurtinib_03260_R1,Plate:MR033",1.21 µM
same,potency estimated from few doses,"MAP2K1; compound concentrations:100 nM and 1000 nM (sheet 'Lestaurtinib' of Supplementary Table 1),run:Lestaurtinib_03260_R3,Plate:MR033",2.31 µM
same,potency estimated from few doses,"MAP3K5; compound concentrations:100 nM and 1000 nM (sheet 'Lestaurtinib' of Supplementary Table 1),run:Lestaurtinib_02364_R1,Plate:MR002",0.938 µM
same,potency estimated from few doses,"MAP3K5; compound concentrations:100 nM and 1000 nM (sheet 'Lestaurtinib' of Supplementary Table 1),run:Lestaurtinib_02367_R1,Plate:MR003",1.24 µM
same,potency estimated from few doses,"MAP3K5; compound concentrations:100 nM and 1000 nM (sheet 'Lestaurtinib' of Supplementary Table 1),run:Lestaurtinib_02381_R1,Plate:MR004",0.987 µM
same,potency estimated from few doses,"MAP3K5; compound concentrations:100 nM and 1000 nM (sheet 'Lestaurtinib' of Supplementary Table 1),run:Lestaurtinib_02381_R2,Plate:MR004",0.926 µM
same,potency estimated from few doses,"MAP3K5; compound concentrations:100 nM and 1000 nM (sheet 'Lestaurtinib' of Supplementary Table 1),run:Lestaurtinib_02381_R3,Plate:MR004",0.826 µM
same,potency estimated from few doses,"MAP3K5; compound concentrations:100 nM and 1000 nM (sheet 'Lestaurtinib' of Supplementary Table 1),run:Lestaurtinib_02407_R1,Plate:MR005",1.6 µM
same,potency estimated from few doses,"MAP3K5; compound concentrations:100 nM and 1000 nM (sheet 'Lestaurtinib' of Supplementary Table 1),run:Lestaurtinib_02407_R2,Plate:MR005",1.35 µM
same,potency estimated from few doses,"MAP3K5; compound concentrations:100 nM and 1000 nM (sheet 'Lestaurtinib' of Supplementary Table 1),run:Lestaurtinib_02422_R2,Plate:MR006",1.15 µM
same,potency estimated from few doses,"MAP3K5; compound concentrations:100 nM and 1000 nM (sheet 'Lestaurtinib' of Supplementary Table 1),run:Lestaurtinib_02437_R1,Plate:MR007",1.46 µM
same,potency estimated from few doses,"MAP3K5; compound concentrations:100 nM and 1000 nM (sheet 'Lestaurtinib' of Supplementary Table 1),run:Lestaurtinib_02437_R2,Plate:MR007",0.983 µM
same,potency estimated from few doses,"MAP3K5; compound concentrations:100 nM and 1000 nM (sheet 'Lestaurtinib' of Supplementary Table 1),run:Lestaurtinib_02438_R2,Plate:MR008",1.37 µM
same,potency estimated from few doses,"MAP3K5; compound concentrations:100 nM and 1000 nM (sheet 'Lestaurtinib' of Supplementary Table 1),run:Lestaurtinib_02438_R3,Plate:MR008",1.53 µM
same,potency estimated from few doses,"MAP3K5; compound concentrations:100 nM and 1000 nM (sheet 'Lestaurtinib' of Supplementary Table 1),run:Lestaurtinib_02443_R1,Plate:MR009",1.31 µM
same,potency estimated from few doses,"MAP3K5; compound concentrations:100 nM and 1000 nM (sheet 'Lestaurtinib' of Supplementary Table 1),run:Lestaurtinib_02443_R2,Plate:MR009",1.41 µM
same,potency estimated from few doses,"MAP3K5; compound concentrations:100 nM and 1000 nM (sheet 'Lestaurtinib' of Supplementary Table 1),run:Lestaurtinib_02473_R1,Plate:MR010",0.969 µM
same,potency estimated from few doses,"MAP3K5; compound concentrations:100 nM and 1000 nM (sheet 'Lestaurtinib' of Supplementary Table 1),run:Lestaurtinib_02473_R2,Plate:MR010",1.43 µM
same,potency estimated from few doses,"MAP3K5; compound concentrations:100 nM and 1000 nM (sheet 'Lestaurtinib' of Supplementary Table 1),run:Lestaurtinib_02473_R3,Plate:MR010",0.858 µM
same,potency estimated from few doses,"MAP3K5; compound concentrations:100 nM and 1000 nM (sheet 'Lestaurtinib' of Supplementary Table 1),run:Lestaurtinib_02482_R1,Plate:MR011",1.46 µM
same,potency estimated from few doses,"MAP3K5; compound concentrations:100 nM and 1000 nM (sheet 'Lestaurtinib' of Supplementary Table 1),run:Lestaurtinib_02482_R2,Plate:MR011",1.89 µM
